Bioassay records: PubChem, several laboratories
This is a sample that favours compounds with a hit; in the whole collection about 3.5% have one here.
Mcl1 Bid PPI: Mcl-1/Bid binding inhibitors, primary screen, biochemical, TR-FRET, 1536-well. Induced myeloid leukemia cell differentiation protein Mcl-1 (Homo sapiens), Q07820. TR-FRET Mcl-1/Bid-Dy647 peptide binding. inhibition, % at 21.7 µM. hit rate 0.97% among 220,000;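 active = compounds that cut the binding signal by more than half at the single screening dose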;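 note: His-tagged Mcl-1 with europium anti-His antibody binding Bid BH3 peptide; 0% = Mcl-1 plus peptide wells and 100% = peptide-only wells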
Hck Nef HTS: inhibitors of Nef-activated human Hck kinase, primary screen, biochemical, Z-Lyte FRET, 384-well, Hck-YEEI; Tyrosine-protein kinase HCK (Homo sapiens), P08631; inhibition, % at 20 µM; Recombinant Hck-YEEI plus Nef, Z-Lyte FRET kinase assay; hit rate 0.68% among 220,000;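 active = Hck-Nef kinase inhibition above about 50%, limit read from the data; inactive = inhibition below that limit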;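 note: 0% = DMSO with Hck plus Nef and 100% = Hck alone without Nef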
Target sequence (P08631 whole entry, looked up): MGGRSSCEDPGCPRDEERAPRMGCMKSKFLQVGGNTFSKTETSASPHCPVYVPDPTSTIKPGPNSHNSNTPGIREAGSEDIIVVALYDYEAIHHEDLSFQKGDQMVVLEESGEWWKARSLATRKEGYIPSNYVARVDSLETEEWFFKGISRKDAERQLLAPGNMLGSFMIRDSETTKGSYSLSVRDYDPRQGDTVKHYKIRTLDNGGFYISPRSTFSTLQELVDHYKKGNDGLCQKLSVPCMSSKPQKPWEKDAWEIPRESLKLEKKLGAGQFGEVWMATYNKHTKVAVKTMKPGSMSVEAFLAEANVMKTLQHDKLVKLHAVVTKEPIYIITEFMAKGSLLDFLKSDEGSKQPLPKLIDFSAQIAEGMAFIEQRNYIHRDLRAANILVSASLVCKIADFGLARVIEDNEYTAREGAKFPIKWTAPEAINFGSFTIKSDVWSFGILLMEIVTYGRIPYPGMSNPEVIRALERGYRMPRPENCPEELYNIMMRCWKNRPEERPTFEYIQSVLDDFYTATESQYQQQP
Mcl-1 Bim block: inhibitors of Bim peptide binding to Mcl-1, primary screen, biochemical, bead-based flow cytometry, multiplex. Bim peptide-Mcl-1 binding. hit rate 0.1% among 190,000. AID 1009, 2008. inhibition, % at 10 µM; in the data active = inhibition above about 40%;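 note: 0% = no compound tracer wells and 100% = peptide blocker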
eIF4E 4G PPI: eIF4E–eIF4G protein interaction inhibitors, primary screen, biochemical, uHTS, TR-FRET, eIF4GI fragment | Eukaryotic translation initiation factor 4E (Mus musculus) + Eukaryotic translation … | TR-FRET eIF4E-eIF4GI(517-606) binding, 2 h | inhibition, % at 21.7 µM | hit rate 0.37% among 220,000 | AID 782, 2007;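 active = inhibition above about 30%, limit read from the data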;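 note: 0% = full FRET control wells and 100% = background wells lacking eIF4GI fragment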
Mcl1 Noxa PPI: Mcl-1/Noxa binding inhibitors, primary screen, biochemical, TR-FRET, 1536-well | hit rate 1.5% among 220,000 | AID 1022, 2008 | TR-FRET Mcl-1/Noxa peptide binding, 2 h | Induced myeloid leukemia cell differentiation protein Mcl-1 (Homo sapiens), Q07820 | inhibition, % at 21.7 µM;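 active = compounds that cut the protein-peptide binding signal by more than 50% relative to plate controls in a single-dose test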;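 note: His-tagged Mcl-1 with rhodamine Noxa BH3 peptide and terbium anti-His antibody; 0% = Mcl-1 plus Noxa peptide wells and 100% = peptide-only wells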
14-3-3 Bad inh: inhibitors of 14-3-3 zeta/Bad binding, primary screen, biochemical, TR-FRET, bovine 14-3-3 zeta | inhibition, % at 21.7 µM | hit rate 0.71% among 220,000 | TR-FRET 14-3-3zeta/Dy647-pBad peptide displacement, 1 h | AID 781, 2007 | 14-3-3 protein zeta/delta (Bos taurus), P63103;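 active = inhibition above about 70%, limit read from the data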;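 note: 0% = full 14-3-3 plus peptide FRET controls and 100% = background without 14-3-3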
Starred values were filed as active, the others as inactive; . = no result given; + = active, no number; [ ] = remark or other dose.

SMILES	Mcl1 Bid PPI	Hck Nef HTS	Mcl-1 Bim block	eIF4E 4G PPI	Mcl1 Noxa PPI	14-3-3 Bad inh
CC(=O)c1ccc(NC(=O)CC2Nc3cccc4cccc(c34)NC2=O)cc1 (stereo unspecified)	-35	41	-1	2	83*	-8
C=CCOC(=O)C1=C(C)NC(=S)NC1/C=C/c1ccccc1 (stereo unspecified)	-12	-1	1	2	3	-4
CCCc1cc(NCC2CCCO2)n2c(nc3ccccc32)c1C#N (stereo unspecified)	-6	121*	25	-1	17	-3
CC(C)N(Cc1nc(-c2ccccc2)no1)C(=O)COc1ccccc1	-7	-1	1	62*	-18	13
Cc1ccnc(NS(=O)(=O)c2ccc(NC(=O)CSc3nc(-c4ccccc4)cc(=O)[nH]3)cc2)n1	-43	-15	3	-4	20	-14
Cc1c(C(=O)N/N=C/c2ccc(-c3ccccc3[N+](=O)[O-])o2)sc(N)c1C#N	80*	6	-3	5	99*	21
COc1ccc(-c2nc(-c3ccccc3OC)no2)cc1OC	-44	1	-3	10	9	3
NS(=O)(=O)c1ccc(N2N=C(c3ccccc3)CC2c2cccc(F)c2)cc1 (stereo unspecified)	-62	25	-18	6	8	2
COc1ccc2c(=O)c(Oc3ccc(C(=O)O)cc3)c(C(F)(F)F)oc2c1	-4	2	-2	1	3	1
Cc1ccc(C(=O)Nc2ccc(N3CCOCC3)cc2)cc1	-34	3	-4	3	1	-7
COCCn1c(C)cc(C2=NNC(=NC3CC3)SC2)c1C	-55	0	3	-1	32	-9
CCOC(=O)N1CCN(C(=O)CSc2ccc3nnc(CCNC(=O)c4ccc(OC)cc4)n3n2)CC1	89*	-34	-2	-1	2	-4
COc1ccc2[nH]c3nc(SCC(=O)NNC(=O)c4ccc(OC)c(OC)c4)nnc3c2c1	-16	4	0	6	-7	-6
CC(C)C(=O)NC(=S)Nc1sc2c(c1C(N)=O)CCCC2	-80	12	0	4	64*	2
C#Cc1ccc([C@@H]2C=C(C(=O)NC3CC3)O[C@H](OCCCCO)C2)cc1	-23	27	.	97*	-2	-4
Cc1cccc(N=N/C(=C\O)C(=O)c2cccs2)c1	-6	25	-5	0	11	-2
Nc1cccc(/C=C/c2ccncc2)c1	-26	20	.	-6	-6	-2
CCOC(=O)c1sc(NC(=O)CSc2nc(C)cc(C)c2C#N)c(C#N)c1C	66*	11	0	-25	-60	27
COc1cc(/C=N\NC(=O)c2ccc(C)nc2)ccc1OC(=O)c1ccc2c(c1)OCO2	23	13	2	6	-45	74*
O=C(NCc1cccc(C(F)(F)F)c1)C1CC(c2ccccc2C(F)(F)F)=NO1 (stereo unspecified)	-21	30	.	-2	-14	-3
CCNc1ccc(C(=O)OCC(=O)NC(C)c2ccccc2)cc1[N+](=O)[O-] (stereo unspecified)	-7	3	-2	46*	20	-11
COc1ccccc1S(=O)(=O)Nc1ccc2cn[nH]c2c1	-13	9	-4	22	-3	6
CC1CN(C2CCN(C(=O)COc3ccc(Cl)cc3)CC2)CC(C)O1 (stereo unspecified)	57*	1	-1	1	35	55
CCc1sc(NC(=O)C(C)C)nc1-c1ccccc1	-7	21	0	4	-11	-5
COc1ccc(-c2onc(C)c2-c2ccccc2)c(O)c1	1	0	0	-2	8	-6
O=C1NN(c2ccc(F)c(Cl)c2)C(=O)/C1=C\c1cccc(OC(=O)c2cccs2)c1	45	0	-1	9	94*	15
CCN(CC)C(=O)c1ccccc1NS(C)(=O)=O	-17	16	-2	3	-10	-7
CC(C)(C)c1cccc(Oc2nn[nH]n2)c1	30	-1	-1	6	-9	79*
C=CCn1c(SCC#N)nnc1-c1ccc2ncccc2c1	-15	17	.	98*	0	-6
O=C(CSc1ccc2ccccc2c1)N1CCN(c2ccc(O)cc2)CC1	-38	11	.	-2	60*	-6
